Screening data from PubChem BioAssay.
This excerpt belongs to a sample that is enriched for hits.
FECH inh – blocks human mitochondrial ferrochelatase activity. P22830. calls only at 10 µM (by protocol). purified FECH, Ni-mesoporphyrin absorbance 550 nm. hit rate 3.3% among 20,000;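 active = enzyme reaction rate more than 3 SD below the solvent-only control wells on the same plate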;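 also: lower slope than DMSO wells means FECH inhibition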
Target sequence (P22830 whole entry, looked up): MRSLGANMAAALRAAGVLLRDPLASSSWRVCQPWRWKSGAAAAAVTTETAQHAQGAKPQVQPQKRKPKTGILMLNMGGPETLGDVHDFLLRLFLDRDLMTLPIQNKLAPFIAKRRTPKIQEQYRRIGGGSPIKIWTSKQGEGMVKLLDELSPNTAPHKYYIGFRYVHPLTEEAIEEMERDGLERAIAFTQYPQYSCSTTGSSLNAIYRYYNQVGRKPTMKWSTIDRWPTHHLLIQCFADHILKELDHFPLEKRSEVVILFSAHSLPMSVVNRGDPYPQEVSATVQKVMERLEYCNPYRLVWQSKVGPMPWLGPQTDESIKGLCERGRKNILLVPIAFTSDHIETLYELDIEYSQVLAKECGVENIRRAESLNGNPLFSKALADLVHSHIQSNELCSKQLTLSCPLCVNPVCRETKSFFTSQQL
Each line names hits and unclear results; the compound was inactive in the other large screens.

Cc1cc(C)cc(C(=O)Nc2cc(C)nn2-c2ncnc3c2cnn3-c2cccc(Cl)c2)c1	FECH inh active
Cn1nnnc1SCCNC(=O)[C@@H]1Cc2ccccc2N1	none
COc1ccccc1CNc1ncnc2oc3c(c12)CCCC3	none
Cc1cccc(NC(=O)CN2CCN(Cc3ccc(F)cc3Cl)S2(=O)=O)c1	FECH inh active
COc1ccccc1CNC(=O)c1nc[nH]c1C(=O)N1CCc2ccccc2C1	none
Cc1cc(C)cc(NS(=O)(=O)c2cc(C(=O)N3CCCCC3)cs2)c1	none
CCc1ccc2c(c1)-c1ccccc1S(=O)(=O)N2CC(=O)Nc1cc(C)ccc1C	FECH inh active
CCC(=O)Nc1ccccc1-c1nnc(SCC(=O)Nc2cc(C)cc(C)c2)[nH]c1=O	FECH inh active
CCCNc1nc(Nc2ccc(F)cc2)c2cnn(-c3ccccc3)c2n1	none
CCCc1cc(Sc2ccc(NC(=O)Nc3ccc(OC)c(OC)c3)cc2)n2ncnc2n1	none
CC(C)CC(=O)Nc1nc2n(n1)C(c1ccccc1Cl)C=C(c1ccc(Cl)cc1)N2 (stereo not given)	none
Cc1ccc(NC(=O)NCCn2c(-c3ccncc3)nc3cccnc32)cc1C	none
COc1ccccc1CNC(=O)CN1c2ccc(Br)cc2-c2ccccc2S1(=O)=O	none
Cc1ccc(-c2nnc(-c3nc(NCc4ccc(C)o4)c4ccccc4n3)o2)cc1	none
CCc1nc(CN2C[C@H](N(C)C)C[C@H]2CO)c(C)[nH]1	none
Cc1ccc(C(=O)Nc2cc(C)nn2-c2ncnc3c2cnn3-c2cccc(Cl)c2)cc1	none
Cn1c(=O)n(CCOc2ccccc2)c(=O)c2cnc(-c3cccs3)nc21	FECH inh active
COc1ccc(NC(=O)CC(=O)N2CCN(C)C3(CCN(C)CC3)C2)cc1	FECH inh active
COc1ccc(-c2cc(N3CCN(S(=O)(=O)c4ccc(Br)cc4)CC3)ncn2)cc1	none
CCC(C(=O)Nc1ccc(Nc2nc(C)cc(Nc3ccccc3)n2)cc1)c1ccccc1 (stereo not given)	none
CCC(=O)Nc1ccccc1-c1nnc(SCC(=O)Nc2cccc(C)c2C)[nH]c1=O	none
CC(C)n1cnc2nc(CSc3ccccc3NC(=O)COc3ccc(F)cc3)cc(=O)n21	none
COc1ccc(CC(=O)Nc2ccccc2Sc2c(C)c(C)nc3nc(-c4ccccc4)nn23)cc1	none
O=C(CCC(=O)N1CCOC2(CNCCOC2)C1)NC1CCCC1 (stereo not given)	none
Cc1cc(F)ccc1NC(=O)CNC(=O)[C@H](N)CC(C)C	none
O=C(O)[C@H]1C[C@@H](O)CCN1Cc1ccc2c(c1)OCCO2	none
CC(C)Nc1ncc(C(=O)N2CCN(C(=O)c3ccccc3)CC2)cn1	none
CCOc1ccccc1C(=O)Nc1ccccc1Sc1c(C)c(C)nc2ncnn12	none
Cc1ccc(C2=CC(c3ccc(F)cc3)n3nc(NS(C)(=O)=O)nc3N2)cc1 (stereo not given)	none
CCc1ccc(N2C(=O)N(Cc3cc(F)cc(F)c3)c3ccccc3S2(=O)=O)cc1	FECH inh active
C=CCN(C(=O)CN1CCOc2ccccc2C1)C1CCS(=O)(=O)C1 (stereo not given)	none
CSCC[C@@H](CO)n1ccnc1-c1cc2c(cc1C)OCO2	none
CCOc1ccc(-c2nc(CSc3nc(C)c(C)c(=O)[nH]3)c(C)o2)cc1OC	none
Cc1cc(Sc2ccccc2NC(=O)COc2ccc(Cl)cc2)n2nc(-c3ccccc3)nc2n1	none
CCOc1cc(CNC(=O)CC2CCN(S(=O)(=O)c3ccccc3)CC2)ccc1OC	none
Cc1ccc(C(C)NC(=O)CN(Cc2cnn(C)c2)C2CC2)cc1 (stereo not given)	none
CCc1c(C)nc2ncnn2c1Sc1ccccc1NC(=O)c1ccc(OC)cc1	none
c1ccc(OCCn2ccnc2C2CCOC2)cc1 (stereo not given)	none
COc1ccc(N2CCN(CCCNC(=O)c3cccn3-c3nnc(N4CCCCC4)s3)CC2)cc1	none
COCCNC(=O)c1nc[nH]c1C(=O)NCc1ccccc1	FECH inh active
CC(Cc1cnccn1)n1ccnc1-c1nccn1C (stereo not given)	none
Cn1c(CCc2cccc(NC(=O)C3CCN(S(=O)(=O)N4CCCC4)CC3)c2)nc2ccccc21	FECH inh active
Cc1cc(C(=O)N2C[C@H]3CC=CC[C@H]3C2)nc(C)n1	none
CCOc1ncccc1CNC(=O)c1ccc(C)c(N2CCNC2=O)c1	none
Cc1nnnn1-c1cccc(-c2n[nH]c(Cc3ccccc3)n2)c1	none
Cc1cc(Cn2cnc3sc4c(c3c2=O)CCNC4)c(C(F)(F)F)o1	none
O=C(NC1CC(=O)N(Cc2ccccc2Cl)C1)c1cn2ccsc2n1 (stereo not given)	none
CCCc1cc(Sc2ccc(NC(=O)Nc3ccc(Br)cc3)cc2)n2ncnc2n1	none
Cc1ccc(S(=O)(=O)N(Cc2cccc(F)c2)c2nc3nc(C)c(Cl)c(C)n3n2)cc1	none
Cc1cc(N2CCOCC2)nc(N2CCN(S(=O)(=O)c3ccc(Br)cc3)CC2)n1	none
O=C(Nc1nc2c(s1)CCCC2)c1cccc(CN2CC[C@H](O)C2)c1	none
O=C(Nc1ccc(Cl)c(N2CCCS2(=O)=O)c1)c1c(F)cccc1F	none
CN1CCCn2nc(C(=O)NCc3coc(-c4ccccc4)n3)cc2C1	none
CC(C)n1cnc2nc(CSc3ccccc3NC(=O)COc3ccccc3F)cc(=O)n21	FECH inh active
Cc1ccsc1C(CNC(=O)c1cc(=O)[nH]c(=O)[nH]1)N(C)C (stereo not given)	none
CC(=O)Nc1ccc(S(=O)(=O)NCc2nc3cccnc3n2C)cc1	none
CC(C)CC(=O)Nc1nc2n(n1)C(c1ccc(F)cc1)C=C(c1ccc(Cl)cc1)N2 (stereo not given)	none
O=C(Nc1ccc2ncsc2c1)c1cccc(CN2CCCC(O)C2)c1 (stereo not given)	FECH inh active
CCc1c(C)nc2ncnn2c1Sc1ccccc1NC(=O)c1ccc(F)cc1	FECH inh active
CC(=O)NCCc1cn(-c2cccc(OC(C)C)c2)cn1	FECH inh active
Cc1cccc(C(=O)Nc2nc3n(n2)C(c2ccccc2Cl)C=C(c2ccc(Cl)cc2)N3)c1 (stereo not given)	none
Fc1ccc(Nc2nc(NCC3CCCO3)nc3c2cnn3-c2ccccc2)cc1 (stereo not given)	none
CC(c1cccnc1)N(C)Cc1ccc2ccccc2n1 (stereo not given)	none
Cc1ccc(C2=CC(c3ccccc3Cl)n3nc(NC(=O)CC(C)C)nc3N2)cc1 (stereo not given)	FECH inh active
Cc1ccc(-c2nc(CSc3nc4c(c(=O)[nH]3)CCCC4)c(C)o2)cc1	none
COc1ccc(Nc2nc(NCC3CCCO3)nc3c2cnn3-c2ccccc2)cc1 (stereo not given)	none
CC(=O)Nc1ccc(S(=O)(=O)N2CCN(c3nc(C)cc(N4CCOCC4)n3)CC2)cc1	none
O=S(=O)(c1ccc(Br)cc1)N1CCN(c2cc(-c3cccc(F)c3)ncn2)CC1	none
COc1ccc(N2C(=O)N(Cc3cc(=O)n4ccccc4n3)c3ccccc3S2(=O)=O)cc1OC	none
CCC(=O)Nc1ccccc1-c1nnc(SCC(=O)Nc2ccccc2Cl)[nH]c1=O	none
Cc1cccc(NC(=O)Nc2c(C)nc3nc(C)[nH]n3c2=O)c1	none
COc1ccc(CNC(=O)Cn2c(=O)c3cnc(-c4ccccc4)nc3n(C)c2=O)cc1	none
COCCNC(=O)c1cnc(C)nc1C	none
O=S(=O)(Nc1nc2n(n1)C(c1c(F)cccc1Cl)C=C(c1ccccc1)N2)c1ccccc1 (stereo not given)	FECH inh active
CCCCCN(C)C(=O)c1[nH]cnc1C(=O)NCc1ccccc1	none
Cc1ccccc1CC1(CO)CCCN(c2cc(C(=O)NC3CC3)ccn2)C1 (stereo not given)	none
CCOc1ccccc1C(=O)NCc1nc2cccnc2n1Cc1ccc(OC)cc1	none
Cc1nc2nc(-c3ccccc3)nn2c(Sc2ccccc2NC(=O)COc2ccc(Cl)cc2)c1C	FECH inh active
Cc1nc(-c2ccc(N3CCN(C(=O)C4CC(=O)N(c5ccc(C)c(C)c5)C4)CC3)cc2)no1 (stereo not given)	none
Cc1ccc(Cl)cc1NC(=O)Cc1csc(NC(=O)Nc2cccc(Cl)c2)n1	none
